Sampled rows, rich in hits. Any-hit rate of the full collection: about 10%.
HP1b binding inh – blocks HP1-beta chromodomain binding to methylated histone tails; AlphaScreen HP1-beta / biotin-H3K9me3 peptide binding; Potency, µM (titrated, usually from 114 µM), actives largely listed as inhibitors; 390,000 tested, 0.56% active; P83916; further: nearly all actives have a fitted effect of over 70% in size
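HP1-beta protein (50 nM final) preincubated 30 min at room temperature with biotinylated H3(1-18)K9me3 peptide (50 nM) in PBS pH 7.4, 0.01% Tween-20, then compound added for 30 min. AlphaScreen streptavidin donor/nickel chelate acceptor beads (10 ug/mL final), 30 min dark, luminescence read.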
G9a inh – G9a (human) methyltransferase inhibition | Q96KQ7 | G9a H3K9 monomethylation, AlphaScreen, 2 h | Potency, µM (series often up to 102 µM), actives largely listed as inhibitors | 350,000 tested, 8.8% active | AID 504332; further: nearly all actives have a fitted effect of over 75% in size
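Enzyme 20 nM + cpd, 15 min RT; add b-H3K9 pep 500 nM / SAM 20 uM; 2 h RT; anti-H3K9me1 Ab 0.5 ug/mL + SA donor / anti-rabbit acceptor beads 20 ug/mL each, 10 min; AlphaScreen read.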
BAZ2B inh – blocks human BAZ2B. Potency, µM (top dose mostly 114 µM), hits mostly inhibitors. AID 504333. 360,000 tested, 4.4% active. AlphaScreen BAZ2B-H3K14Ac peptide displacement; further: nearly all actives have a fitted effect of over 60% in size
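Multi-concentration screen (max 110 uM) measuring displacement of acetylated histone H3 peptide from BAZ2B by AlphaScreen, using 50 nM protein, 50 nM peptide and 10 ug/mL streptavidin donor plus Ni-chelate acceptor beads.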
JMJD2A Tudor inh – blocks the human JMJD2A Tudor domain | AID 504339 | Potency, µM (top dose mostly 114 µM), hits mostly inhibitors | AlphaScreen JMJD2A-Tudor / H3K4me3 peptide binding | 390,000 tested, 4.4% active | O75164; further: nearly all actives have a fitted effect of over 50% in size
GLS inh – glutaminase GLS (human) inhibition; O94925; Potency, µM (top dose mostly 45.5 µM), usual class: inhibitors; GLS enzymatic activity, qHTS titration; 410,000 tested, 0.21% active
Target sequence (O94925 whole entry, looked up): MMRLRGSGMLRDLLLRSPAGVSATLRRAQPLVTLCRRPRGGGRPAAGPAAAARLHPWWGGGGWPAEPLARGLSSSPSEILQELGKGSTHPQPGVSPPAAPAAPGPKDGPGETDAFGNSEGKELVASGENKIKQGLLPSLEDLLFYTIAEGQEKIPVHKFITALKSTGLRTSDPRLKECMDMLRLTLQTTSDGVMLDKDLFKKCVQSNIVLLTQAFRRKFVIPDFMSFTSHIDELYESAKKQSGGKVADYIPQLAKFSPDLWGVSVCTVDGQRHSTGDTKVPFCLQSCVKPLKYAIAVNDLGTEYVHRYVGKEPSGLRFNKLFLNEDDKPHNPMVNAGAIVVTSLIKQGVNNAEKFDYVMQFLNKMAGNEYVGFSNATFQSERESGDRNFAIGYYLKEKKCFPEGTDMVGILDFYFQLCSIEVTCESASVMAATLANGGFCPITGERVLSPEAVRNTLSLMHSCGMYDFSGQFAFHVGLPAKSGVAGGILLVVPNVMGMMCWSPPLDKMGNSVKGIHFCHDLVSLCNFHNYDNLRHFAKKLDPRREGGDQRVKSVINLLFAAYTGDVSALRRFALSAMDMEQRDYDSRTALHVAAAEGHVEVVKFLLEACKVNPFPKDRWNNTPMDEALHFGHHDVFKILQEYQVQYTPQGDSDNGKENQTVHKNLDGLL
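Coupled fluorescence readout: glutamate oxidase/HRP/Amplex Red detect glutamate formed by hKGA from L-glutamine (1 mM solution added). Buffer 45 mM KH2PO4 pH 8.2, 0.02% Tween-20; reads at t0 and 30 min RT.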
L3MBTL1 inh – L3MBTL1 (human) inhibition. Potency, µM (doses to about 57.1 µM), actives largely listed as inhibitors. 230,000 tested, 0.66% active. AlphaScreen L3MBTL1–H3K9me1 peptide binding. Q9Y468; further: nearly all actives have a fitted effect of over 60% in size
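Displacement of a biotinylated histone H3(1-15) peptide monomethylated at Lys9 (75 nM) from L3MBTL1 (50 nM) was measured by AlphaScreen after a 30 min room-temperature compound incubation; cefsulodin titration served as intraplate control.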
Of the large screens only hits and unclear results are named; the others gave an inactive call; ! = a repeat was not active. The call rests on the fitted dose curve; in most records, active means well fitted curve in the direction sought with a large enough effect; inconclusive means small, poorly fitted or top-dose-only effect, or another doubt; inactive means no such curve, though single readings can be large; an effect the other way counts as inactive or inconclusive.

CCCCn1c(-c2csc(CC)c2)n[nH]c1=S	G9a inh 1.8µM, JMJD2A Tudor inh 40µM, GLS inh inconclusive
Cc1ccc(C)c(C(=O)CSc2nc3cc(C(=O)NC4CCCC4)ccc3c(=O)n2CC2CCCO2)c1 (configuration not stated)	none (no result: L3MBTL1 inh)
CC(=O)c1cc(-c2ccc(F)cc2)n(CC(=O)NC2CCC(C)CC2)c1C (configuration not stated)	none (no result: L3MBTL1 inh)
COc1cc(C)c(CNc2cc(C)cc(C)c2)cc1C	G9a inh inconclusive, BAZ2B inh inconclusive, JMJD2A Tudor inh 89µM (no result: L3MBTL1 inh)
CC1=C(C(=O)O)N2C(=O)[C@@H](NC(=O)C(N)C3=CCC=CC3)[C@H]2SC1 (some centres not stated)	G9a inh 12µM! (no result: HP1b binding inh, BAZ2B inh, JMJD2A Tudor inh, GLS inh, L3MBTL1 inh)
COc1ccccc1NC(=O)Nc1nn(C)c2cccc(N(C)C)c12	HP1b binding inh inconclusive, G9a inh 14µM, BAZ2B inh inconclusive, JMJD2A Tudor inh inconclusive, GLS inh inconclusive (no result: L3MBTL1 inh)
COc1ccc2c(c1)CCc1c(C(=O)Nc3c(C)nn(Cc4ccc(C)cc4)c3C)noc1-2	none (no result: L3MBTL1 inh)
CNC(=S)N/N=C1\CC(c2ccccc2)Oc2ccccc21 (configuration not stated)	none
CCOc1ccc(C(=S)NC2CCCCC2)cc1OCC	HP1b binding inh inconclusive, G9a inh 7.9µM, BAZ2B inh inconclusive, JMJD2A Tudor inh 79µM (no result: L3MBTL1 inh)
CC12CC3(C)CC(C)(C1)CC(C(=O)Nc1nn[nH]n1)(C2)C3	G9a inh 35µM, BAZ2B inh inconclusive, JMJD2A Tudor inh 50µM (no result: L3MBTL1 inh)
O=C(O)COc1ccc(-c2nccc(-c3ccccn3)n2)cc1	HP1b binding inh inconclusive, G9a inh inconclusive, BAZ2B inh 79µM
CNS(=O)(=O)c1ccc2nc(NC(=O)c3ccc(N4C(=O)CCC4=O)cc3)sc2c1	G9a inh 3.5µM, JMJD2A Tudor inh inconclusive, GLS inh inconclusive (no result: L3MBTL1 inh)
Cc1ccc(CN2CCN(/N=C/c3ccc(O)c(O)c3)CC2)cc1	HP1b binding inh 20µM, BAZ2B inh 50µM, JMJD2A Tudor inh 22µM, GLS inh inconclusive, L3MBTL1 inh inconclusive (no result: G9a inh)
Cc1ccnc(NS(=O)(=O)c2ccc(NC(=O)c3cc(-c4ccccc4)nc4ccccc34)cc2)n1	G9a inh inconclusive
Cn1c(=O)c2c(-c3ccccc3)n(Cc3ccccn3)cc2n(C)c1=O	G9a inh inconclusive, BAZ2B inh 50µM (no result: L3MBTL1 inh)
CCOc1ccc(CNCc2c(C(=O)O)c(C)n(Cc3c(F)cccc3Cl)c2C)cc1OC	JMJD2A Tudor inh inconclusive (no result: L3MBTL1 inh)
COc1ccc(N2CCN(S(=O)(=O)c3ccc(OC)c(C(=O)N4CCCCC4)c3)CC2)cc1	HP1b binding inh inconclusive, G9a inh 45µM (no result: L3MBTL1 inh)
O=C(Nc1nnc(-c2ccco2)o1)c1cccc(N2C(=O)CCC2=O)c1	G9a inh 16µM, BAZ2B inh 22µM, JMJD2A Tudor inh 4.5µM
O=C(CSc1ncc2c(n1)-c1cc(Cl)ccc1N(Cc1ccccc1F)S2(=O)=O)Nc1cccc(C(F)(F)F)c1	none (no result: L3MBTL1 inh)
Cc1ccc(-c2nn(-c3ccccc3)cc2C=O)o1	G9a inh 40µM
Cc1ccc(C(=O)CC(C(=O)O)n2cccn2)cc1 (configuration not stated)	G9a inh 50µM
NC(=NCCC[C@H](N)C(=O)O)NO	none (no result: HP1b binding inh, BAZ2B inh, JMJD2A Tudor inh, GLS inh, L3MBTL1 inh)
COc1ccc(OC)c(N=C(C)C2=C(O)COC2=O)c1	G9a inh 3.55µM (no result: L3MBTL1 inh)
CC1Cc2ccccc2N1Cc1cccc([N+](=O)[O-])c1 (configuration not stated)	HP1b binding inh 32µM, G9a inh 14µM, BAZ2B inh 13µM, JMJD2A Tudor inh 35µM (no result: L3MBTL1 inh)
CCCN(CCC)C(=O)CC(c1ccc(F)cc1)c1ccco1 (configuration not stated)	G9a inh 45µM (no result: L3MBTL1 inh)
CC(=O)c1ccc(N2CCN(c3ncnc4c3nc3n4CCCC3)CC2)cc1	none (no result: L3MBTL1 inh)
COc1ccccc1NC(=O)N(C1CCCC1)C1CCN(C(C)=O)CC1	G9a inh 40µM
O=C(CSc1cn(CCNC(=O)c2cccc(C(F)(F)F)c2)c2ccccc12)Nc1ccc2c(c1)OCCO2	G9a inh inconclusive (no result: L3MBTL1 inh)
CCCn1c(C)cc(/C=C(\C#N)C(=O)OCC(=O)Nc2ccc(OC)c(Cl)c2)c1C	none
COc1ccc(C(=O)N2CCN(Cc3cc(=O)n4nc(-c5ccccc5C)sc4n3)CC2)cc1OC	none (no result: L3MBTL1 inh)
O=C(Nc1nnc(-c2ccncc2)o1)c1cccc(N2C(=O)CCC2=O)c1	G9a inh inconclusive, JMJD2A Tudor inh 6.3µM (no result: BAZ2B inh, L3MBTL1 inh)
O=C(O)c1ccccc1CC(CCc1ccccc1)C(=O)O (configuration not stated)	JMJD2A Tudor inh 10µM (no result: G9a inh, BAZ2B inh, L3MBTL1 inh)
Cc1[nH]c2ccccc2c1-c1nc2ccccc2[nH]1	G9a inh inconclusive, BAZ2B inh inconclusive
Cc1ccc2nc(-c3ccc(NC(=O)COc4ccc(Cl)c(C)c4)cc3)sc2c1	G9a inh inconclusive (no result: L3MBTL1 inh)
CCN(CC)CCOC(=O)c1ccc(NC(=O)CCCN2C(=O)S/C(=C/c3ccc(OC)cc3)C2=S)cc1	HP1b binding inh inconclusive, G9a inh 39.8µM, BAZ2B inh inconclusive, JMJD2A Tudor inh inconclusive (no result: L3MBTL1 inh)
O=C(N/N=C/c1ccc(OC(=O)c2ccc([N+](=O)[O-])cc2)cc1)c1cccnc1	none (no result: L3MBTL1 inh)
Cc1ccc(S(=O)(=O)N(CC(=O)Nc2ccc3c(c2)OCO3)c2ccc(C)c(Cl)c2)cc1	BAZ2B inh inconclusive, JMJD2A Tudor inh inconclusive (no result: L3MBTL1 inh)
CSC1=NC(C)(C)C=C(/C=C/c2ccc(Cl)cc2)N1	HP1b binding inh inconclusive, G9a inh 28µM, BAZ2B inh inconclusive, JMJD2A Tudor inh inconclusive
O=C(N/N=C/C(Cl)=C/c1ccccc1)c1ccccc1F	G9a inh 32µM (no result: L3MBTL1 inh)
O=C(CCN1C(=O)/C(=C/c2ccccc2Cl)SC1=S)Nc1ccccn1	G9a inh 7.9µM, BAZ2B inh inconclusive (no result: L3MBTL1 inh)
COc1ccc(/C(O)=C2/C(=O)C(=O)N(Cc3ccco3)C2c2cccs2)cc1 (configuration not stated)	BAZ2B inh inconclusive
O=C(C1CCC(Cn2c(=O)c3sccc3n(Cc3cccc(F)c3)c2=O)CC1)N1CCOCC1 (configuration not stated)	none (no result: L3MBTL1 inh)
CCNS(=O)(=O)c1ccc(NC(=S)NCc2ccco2)cc1	G9a inh 14µM
O=C(O)c1ccc(/C=N/N2CCN(Cc3ccc(Cl)cc3)CC2)cc1	none (no result: G9a inh)
CC(=O)NC(=O)Nc1sc(=S)n(C)c1C	G9a inh inconclusive
CC1CN(C(=O)COc2coc(CN3CCc4ccccc4C3)cc2=O)CC(C)O1 (configuration not stated)	G9a inh 45µM, GLS inh inconclusive
O=C(NCCc1ccccc1)c1ccc(CSc2nc3cccnc3n2Cc2ccccc2)cc1	JMJD2A Tudor inh inconclusive (no result: L3MBTL1 inh)
COc1ccc(CCNc2nc(-c3ccncc3)cs2)cc1OC	none (no result: G9a inh, L3MBTL1 inh)
Cc1nc(Nc2ccccc2)sc1C	G9a inh 13µM, BAZ2B inh inconclusive, JMJD2A Tudor inh inconclusive
CCOC(=O)c1c(C)[nH]c(C(=O)N/N=C\c2ccccc2O)c1C	none
CCc1ccc(/C=N/Nc2nn[nH]n2)cc1	G9a inh 10µM, BAZ2B inh inconclusive, JMJD2A Tudor inh inconclusive

Bioassay records (PubChem BioAssay)
